# MARV entry inh – blocks Marburg virus binding to or entry into cells; Marburg virus pseudotyped entry inhibition, cell reporter; Potency, µM (top dose mostly 37.8 µM), inactives show at the highest dose activity change, negative = inhibition, actives largely listed as inhibitors; 1.8% of 300,000 active; AID 540276; calls by dose curve; tested in HEK293 cells; further: potency means the concentration at half of the fitted maximal effect; on the % scale 0 is the no-effect control and ±100 the full control effect
# FMDV inh – foot and mouth disease virus antiviral activity; FMDV antiviral cell-based qHTS; Potency, µM (highest dose often 57.9 µM), for the others: at the top dose activity change, negative = inhibition, hits mostly inhibitors; 1.2% of 410,000 active; AID 1159524; calls by dose curve; tested in HEK293T cells; further: read-out not given here; potency means the concentration at half of the fitted maximal effect; on the % scale 0 is the no-effect control and ±100 the full control effect; nearly all actives have a fitted effect of over 45% in size
# SARS PLpro yeast – blocks SARS-CoV papain-like protease in a yeast assay. Potency, µM (titrated, usually from 32.9 µM), inactives show top-dose activity, positive = growth rescue, actives largely listed as activators. AID 485353. 0.19% of 330,000 active. S. cerevisiae expressing SARS-CoV PLpro, growth rescue; calls by dose curve; further: potency means the concentration at half of the fitted maximal effect; 0% is about no effect; nearly all actives have a fitted effect of over 55% in size
# HCV inhibitor – HCV inhibition. Huh7.5.1 HCVcc-Cre infection, luciferase reporter, 44 h. Potency, µM (series often up to 41.8 µM), for inactives: top-dose activity change, negative = inhibition, actives largely listed as inhibitors. 3.4% of 340,000 active. AID 651820; active means well fitted inhibition curve with a large enough effect; inconclusive means small, poorly fitted or top-dose-only effect, or another doubt; inactive means no such curve, though single readings can be large or run the other way; further: potency means the concentration at half of the fitted maximal effect; on the % scale 0 is the no-effect control and ±100 the full control effect
#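 Cells seeded at 1,000/well and cultured 4 h, then compounds added followed by HCVcc-Cre virus (~0.5 moi). After 44 h further culture, luciferase substrate was added, plates held 15 min at room temperature, and luminescence read for 15 sec.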
# HCMV antiviral – human cytomegalovirus inhibition; HFF cells, HCMV-luciferase reporter, 72 h; hits give low values; activity change, negative = inhibition, % at 57.5 µM; 4.5% of 410,000 active; AID 1259415; in the data active means activity change below about -60%; inconclusive means no clear call, values can overlap the other calls; inactive means above about -39%; further: on the % scale 0 is the no-effect control and ±100 the full control effect
#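 Two-dose cell screen: HFF monolayers treated with compounds and infected with luciferase-expressing HCMV at 1 PFU/cell, 72 h at 37C, then lysed for luciferase measurement.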
# LASV entry inh – blocks Lassa virus binding to or entry into cells; Potency, µM (series often up to 37.9 µM), without a hit: at the highest dose activity change, negative = inhibition, most hits filed as inhibitors; 1.2% of 300,000 active; Lassa virus pseudotype entry inhibition, cell reporter; calls by dose curve; tested in HEK293 cells; further: potency means the concentration at half of the fitted maximal effect; on the % scale 0 is the no-effect control and ±100 the full control effect; nearly all actives have a fitted effect of over 50% in size
# * = called active by the depositor; ? = inconclusive; nt = not tested or not shown; + = active, no number; ! = not active in a repeat; [ ] = dose if it differs, or a comment. Most compounds without a hit are left out; they make up all but 8% or so of the library.
SMILES,MARV entry inh,FMDV inh,SARS PLpro yeast,HCV inhibitor,HCMV antiviral,LASV entry inh
CCCCN(C)CC(O)Cn1cc(/C=C/C(=O)c2ccc(OCC)cc2)c2ccccc21 (stereo unspecified),?,-21%,-1%,nt,-107*,?
CCc1cccc(OCC(=O)Nc2ccc(S(=O)(=O)N3CCCC3)cc2)c1,-14%[46.1 µM],-29%,-1%,11µM*,-27,-29%[46.1 µM]
CCOC(=O)c1c(CNCCN(CC)CC)n(C)c2cc(Br)c(OC)cc12,11µM*!,-26%,-6%,?,4,?
CCN(CC)CCOC(=O)c1ccc(NC(=O)C(C)NC(=O)C23CC4CC(CC(C4)C2)C3)cc1 (stereo unspecified),-14%,7%,14%,25%,-64*,-4%
COC(=O)[C@H]1[C@H](CO)[C@H]2Cn3c(cccc3=O)[C@@H]1N2Cc1ccncc1,nt,nt,nt,nt,6,nt
COc1cccc(CN2C(=O)NC(C)(C3CCN(Cc4cc(F)cc(F)c4)CC3)C2=O)c1OC (stereo unspecified),nt,-3%,nt,nt,nt,nt
CCCCN(c1ccccc1)S(=O)(=O)c1ccc2c(c1)CC(C)N2C(=O)C1CC1 (stereo unspecified),nt,-14%,nt,nt,-21,?
O=C1c2ccccc2NC(c2ccc(-c3ccccc3F)o2)N1O (stereo unspecified),nt,14%,-1%,nt,-27,nt
Cc1ccc(OCC(=O)Nc2ccc3nn(-c4ccc(Cl)cc4)nc3c2)cc1,nt,-20%,nt,nt,31,?
O=C(NCC(c1cccs1)N1CCOCC1)c1cn(-c2ccccc2)nc1-c1ccc(Cl)cc1 (stereo unspecified),10µM*,-3%,3%,?,nt,-25%
O=C(C[C@H]1CC[C@@H]2[C@H](COC[C@@H](O)CN2C(=O)C2CC2)O1)NCc1ccccc1Cl,nt,-2%,nt,nt,-31,nt
CC(=O)Oc1ccc2ccccc2c1C(NC(=O)Cc1ccccc1)c1ccc(Cl)cc1 (stereo unspecified),?,?,-20%,10µM*,-28,5%
COc1ccc(-n2cc(-c3ccccc3)nc2SC)cc1,nt,60%,-19%,?,25,nt
CCSc1nc(-c2ccc(OC)cc2)ccc1C#N,-28%,-24%,-15%,10µM*,26,-16%
CCc1ccc(C2CC(=O)c3c([nH]c(C(=O)OC4CCCC4)c3C)C2)cc1 (stereo unspecified),25%[46.1 µM],-3%,nt,nt,-22,13%[46.1 µM]
Cc1cc(Nc2cccc(Br)c2)c2ccccc2n1,?,?,nt,7.1µM*,-71*,-23%
Cc1ccc(-c2nn(CC(=O)NC3CCCC3)c3c2cnc2ccc(F)cc23)cc1C,nt,33%,nt,nt,80,?
CCc1ccc(/C=N/NC(=O)c2cc(-c3ccncc3)nc3ccccc23)s1,?,-16%,17%,?,-66*,?
CCOC(=O)C1=C(C)NC2=C(C(=O)CCC2)C1c1cn(Cc2ccc(Cl)cc2Cl)nc1-c1ccccc1 (stereo unspecified),?,-1%,5%,?,-90*,-12%
COc1cccc(C(=O)N2c3ccc(C)cc3C(C)(c3ccccc3)CC2(C)C)c1 (stereo unspecified),nt,?,nt,nt,-33,-22%[46.1 µM]
Oc1ccc(CNc2ccc(F)cc2)c2cccnc12,?,-28%,12%,?,-14,?
CC(=O)c1c(-c2ccc(Cl)cc2)c2ccccc2[nH]c1=O,-11%[46.1 µM],-15%,0%,-17%,?,?
N#C/C(=C\c1ccc(Sc2ccc(Cl)cc2)o1)c1nc2ccccc2[nH]1,?,-30%,-34%,?,-68*,-16%
CCOc1ccc(NS(=O)(=O)c2c(C)nc3sccn3c2=O)cc1,nt,-13%,-8%,0%,-100*,nt
COc1ccc(-n2c(=O)c3ccc(C(=O)NCc4ccc(C)cc4)cc3n(CC(=O)Nc3ccc(C)cc3)c2=O)cc1,15%[46.1 µM],-26%,nt,nt,-71*,3%[46.1 µM]
SMILES,MARV entry inh,FMDV inh,SARS PLpro yeast,HCV inhibitor,HCMV antiviral,LASV entry inh
CN(Cc1ccccc1)c1nc(-c2ccc(F)cc2)cc(C(F)(F)F)n1,20%[46.1 µM],-23%,nt,nt,-31,0%[46.1 µM]
CC(C)c1cc(Br)ccc1OCCN1C(=O)NC(C)(C)C1=O,nt,-12%,0%,-1%,-61*,nt
CCCCn1c(SCC(=O)c2ccc3c(c2)OCCO3)nnc1-c1ccoc1C,11µM*,-18%,-7%,3%,15,-29%
Cc1ccc(-n2c(O)c(C=Nc3ccc(S(N)(=O)=O)cc3)c(=O)[nH]c2=O)cc1,1%[46.1 µM],25%,1%,2%,-104*,0%[46.1 µM]
Cc1ccc(Cl)cc1NC(=O)c1cnn2c1NC(c1ccco1)CC2C(F)(F)F (stereo unspecified),?,?,-35%,25µM*,?,?
O=S(=O)(c1ccccc1)C1(S(=O)(=O)c2ccccc2)CCCC1,12%,2%,2%,-17%,10,?
CC1CN(C(=O)N2CCC(C(=O)NCCC3=CCCCC3)CC2)c2cc(Cl)ccc2O1 (stereo unspecified),nt,-6%,nt,nt,5,4%[46.1 µM]
NS(=O)(=O)c1ccc(N=Cc2c(O)n(-c3ccccc3)c(=O)[nH]c2=O)cc1,5%[46.1 µM],-7%,1%,15%,-15,10%
CCN1C(=O)[C@H]2[C@@H](c3ccc(C)cc3)N3C(=O)N(c4ccccc4)C(=O)[C@@]3(Cc3ccccc3)[C@H]2C1=O,nt,-17%,9%,-12%,-4,nt
CCOCCCN(Cc1ccco1)C(=O)c1cc2c(s1)-c1c(C)cccc1OC2,-12%[46.1 µM],17%,nt,nt,-31,nt
Cc1ccc(S(=O)(=O)N2CCC(=O)N([C@H](COCc3cccc(C(F)(F)F)c3)C(C)C)CC2)cc1,nt,0%,nt,nt,42,?
O=C(Nc1ccc(Cl)cc1)Nc1nnc(CSc2ccc(Cl)cc2)s1,?,?,10%,?,-85*,1%[46.1 µM]
CCn1cc2nc(SCC(=O)Nc3ccc(OC)cc3OC)n(Cc3ccc(Cl)cc3)c(=O)c2n1,?,47%,nt,nt,-29,?
O=C(Nc1ccc(Br)c(C(F)(F)F)c1)c1ccccc1,-15%,-24%,-83%,-27%,-90*,?
Cc1ccccc1C(=O)Nc1ccc2nc(Nc3cccc(C(F)(F)F)c3)cc(C)c2c1,nt,?,nt,nt,-13,-24%[46.1 µM]
CC/C(=N\NC(=S)Nc1cc(C)ccc1C)c1ccc(OC(F)F)cc1,-4%,-7%,?,13µM*,-26,?
Nc1ncnc(Nc2ccccn2)c1[N+](=O)[O-],-1%[46.1 µM],-17%,0%,?,-27,3%
COc1ccc(OC)c(NC(=O)C2(C)CCN2C(=O)CC2CC2)c1 (stereo unspecified),nt,-13%,nt,nt,5,nt
O=C1C=C(Nc2ccc(O)cc2)C(=O)c2ccccc21,?,10%,-1%,?,0,?
COc1ccc(C(C(=O)c2ccccc2)c2ccccc2)cc1 (stereo unspecified),nt,-12%,nt,nt,-82*,nt
COc1ccccc1C(CNC(=O)c1cccc(S(=O)(=O)Nc2ccc(C)cc2)c1)N1CCCC1 (stereo unspecified),?,-17%,5%,-25%,-7,8%
CN1CCN(c2ccc(-c3nc(-c4ccccc4)no3)cc2[N+](=O)[O-])CC1,-3%[46.1 µM],0%,nt,nt,-99*,?
